Assay results reported in PubChem BioAssay (Tox21).
Where “and” joins values, the source holds several entries; their conditions need not be identical. Equal values may be shown once. Inconclusive results are not listed. Where a call stands in place of a potency, no number is given. More than one record can exist for a structure, and the calls need not agree. Calls of active or inactive are those of the source. Calls come from the whole dose curve; as a rule, active = well fitted cell-killing curve with a large enough effect in the repeat runs (not every such curve was filed as active); inconclusive = weak or mixed curves, or effect the other way; inactive = no such curve, though single readings can be large or run the other way.

experiment: qHTS assay to identify small molecule antagonists of the farnesoid-X-receptor (FXR) signaling pathway - cell viability counter screen (AID 743221); conditions: FXR-bla HEK293T viability, CellTiter-Glo luminescence, 16 h; series mostly up to 62.6 µM; note: nearly all actives have a fitted effect of over 50% in size
Text: National Center for Advancing Translational Sciences [NCATS]
NIH Chemical Genomics Center [NCGC]
U.S. Environmental Protection Agency [EPA]
National Institutes of Environmental Health Sciences [NIEHS]
National Toxicology Program [NTP]
U.S. Food and Drug Administration [FDA]
The farnesoid-X-receptor (FXR), a nuclear hormone receptor, is highly expressed in liver, intestine, kidney and adrenal cortex. Natural ligands of FXR are the bile acids (Cholic acid, Chenodeoxy cholic acid etc). FXR is an important regulator of diverse metabolic pathways, including the bile acid homeostasis, lipid and glucose metabolisms. FXR regulates the expression of target genes by binding either as a monomer or as a heterodimer with the retinoid X receptor (RXR). Numerous studies have reported that FXR exerts protective function during cholestasis, diabetes, liver regeneration, and cancer. To identify compounds that inhibit FXR signaling, GeneBLAzer FXR-UAS-bla HEK 293T cell line (Invitrogen, Carlsbad, CA) containing a beta-lactamase reporter gene under the control of a UAS response element was used to screen the Tox21 10K compound library. The cytotoxicity of the Tox21 compound library against the FXR-bla cell line was tested in parallel by measuring the cell viability using CellTiter-Glo assay in the same wells.
Tox21 Assay Protocol Summary:
FXR-bla cells were dispensed at 5000 cells/5uL/well in 1536-well black wall/clear bottom plates using a Multidrop Combi (Thermo Fisher Scientific, Waltham, MA) dispenser. After the assay plates were incubated at 37 C and 5% CO2 for 5 h, 23 nL of compounds dissolved in DMSO, positive controls or DMSO only was transferred to the assay plate by a Pintool station (Kalypsys, San Diego, CA), followed by addition of 1 uL Chenodeoxycholic acid (50 uM, final concentration in the wells). The assay plates were incubated at 37C for 16 h. After 1 uL of LiveBLAzerTM B/G FRET substrate was added using a Bioraptr Flying Reagent Dispenser (FRD) workstation (Beckman Coulter, Indianapolis, IN), the plates were incubated at room temperature for 2 h, and fluorescence intensity was measured by an Envision plate reader (PerkinElmer, Shelton, CT). For cell viability readout that measures cytotoxicity, 4uL/well of CellTiter-Glo reagent was added into the assay plates using a Bioraptr FRD. After 30 min incubation at room temperature, the luminescence intensity in the plates was measured using a ViewLux plate reader (PerkinElmer).
Potency is the fitted concentration of half-maximal effect.

SMILES	Potency	activity change, negative = cytotoxicity
O=C(Cl)CCl	inactive	
CCC(C)(C#N)N=NC(C)(C#N)CC (stereo not given)	inactive	
OCC(Cl)CCl (stereo not given)	inactive	
Clc1cc2c(cc1Cl)Oc1cc(Cl)c(Cl)cc1O2		-5.6% [at 0.275 µM] (inactive)
N#CN=C1SCCN1Cc1ccc(Cl)nc1	inactive	
CCC(=O)c1ccc(Cl)cc1	inactive	
CCN1CCCC1CNC(=O)C(O)(c1ccccc1)c1ccccc1 (stereo not given)	inactive	
ClC1=C(Cl)C2(Cl)C(CBr)CC1(Cl)C2(Cl)Cl (stereo not given)	inactive	
CC1NCCOC1c1ccccc1 (stereo not given)	inactive	
NNCc1ccccc1	inactive	
CN=CNc1ccc(C)cc1C	inactive	
CCCCCCCCBr	inactive	
O=C(O)C(Br)(Br)Br	inactive	
C[C@H](CN1CCOCC1)C(C(=O)N1CCCC1)(c1ccccc1)c1ccccc1	inactive	
Oc1ccc(Cc2ccc(O)cc2)cc1	inactive	
CCOC(=O)NC(C)(C)Cc1ccc(Cl)cc1	inactive	
C/C(=N\NC(=O)Nc1cc(F)cc(F)c1)c1ncccc1C(=O)O	inactive	
O=C1C2CC=CCC2C(=O)N1SC(Cl)(Cl)Cl (stereo not given)	inactive and 42.9 µM (active)	
CCC1(CC)C(=O)C=CNC1=O	inactive	
CC1N=C(N)OC1c1ccccc1 (stereo not given)	inactive	

SMILES	Potency	activity change, negative = cytotoxicity
N=C(N)[Se]	inactive	
Brc1c(Br)c(Br)c(Br)c(Br)c1Br		-6% [at 5.95 µM] (inactive)
CC(C)(C)C(=O)C(Cl)Cl	inactive	
COc1cc(CCN)cc(OC)c1OC	inactive	
CC(C)(N)Cc1ccccc1Cl	inactive	
CC(C)(C)c1cc(O)ccc1O	inactive	
N#CC(Br)(Br)C(N)=O	inactive	
CC[C@@H](CO)NC(=O)[C@@H]1C=C2c3cccc4c3c(cn4C)C[C@H]2N(C)C1	inactive	
CCC(C)C(C)(COC(N)=O)COC(N)=O (stereo not given)	inactive	
C#CC(C)(C)O	inactive	
CCCCCCCCSC(=O)Oc1cc(Cl)nnc1-c1ccccc1	inactive	
C=CC=O	inactive	
C=C(Cl)CCl	inactive	
C[N+]1(C)CCCCC1	inactive	
OP(O)c1ccccc1	inactive	
Cn1c(N)nc2c3cccnc3ccc21	inactive	
CCN(CCO)CCO	inactive	
CCN(CCO)CCn1c(Cc2ccccc2)nc2c1c(=O)n(C)c(=O)n2C	inactive	
CC(=O)OCC1=C(C(=O)O)N2C(=O)[C@@H](N)[C@H]2SC1	inactive	
O=C(Cl)/C=C/C(=O)Cl	inactive	
